# Bioassay records (PubChem)
# Sm TGR inh: qHTS Assay for the Inhibitors of Schistosoma Mansoni Peroxiredoxins; 360,000 tested, 3% active; Schistosoma mansoni thioredoxin glutathione reductase (TGR), Q962Y6; purified TGR, DTNB reduction, TNB absorbance 405 nm; AID 485364, 2010; Potency, µM (top dose mostly 114 µM), without a hit: at the top dose activity change, negative = inhibition, usual class: inhibitors; further: potency means the concentration at half of the fitted maximal effect; on the % scale 0 is the no-effect control and ±100 the full control effect; nearly all actives have a fitted effect of over 60% in size
#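 TGR 20 nM + NADPH 100 uM (dispensed conc.), cpd preinc 15 min RT; start with NADPH (500 uM addition) then DTNB (15 mM addition). Kinetic TNB absorbance, 405 nm filter. Four-parameter Hill fit across titration.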
# Pf growth 48h: Primary qHTS for delayed death inhibitors of the malarial parasite plastid, 48 hour incubation; P. falciparum luciferase growth in erythrocytes, 48 h; Potency, µM (top dose mostly 28.7 µM), for the others: at the highest dose activity change, negative = inhibition, usual class: inhibitors; 310,000 tested, 5.9% active; further: potency means the concentration at half of the fitted maximal effect; on the % scale 0 is the no-effect control and ±100 the full control effect
#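 Growth was read as firefly luciferase luminescence after a 48 h, 37 C, 5% CO2 exposure of compounds to reporter-bearing P. falciparum cultures (0.1% parasitemia, 2% hematocrit final) in Albumax-supplemented RPMI 1640.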
# HCV inh: qHTS Assay for Inhibitors of Hepatitis C Virus (HCV); Huh7.5.1 HCVcc-Cre infection, luciferase reporter, 44 h; Potency, µM (titrated, usually from 41.8 µM), inactives show at the highest dose activity change, negative = inhibition, actives largely listed as inhibitors; 340,000 tested, 3.4% active; further: potency means the concentration at half of the fitted maximal effect; on the % scale 0 is the no-effect control and ±100 the full control effect
#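 Seed cells (1,000/well) for 4 h; treat with compound and infect with HCVcc-Cre, moi about 0.5. Incubate 44 h, then detect luciferase activity.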
# SARS PLP yeast: qHTS of Yeast-based Assay for SARS-CoV PLP. Potency, µM (series often up to 32.9 µM), inactives show top-dose activity, positive = growth rescue, most hits filed as activators. 330,000 tested, 0.19% active. S. cerevisiae expressing SARS-CoV PLpro, growth rescue. AID 485353, 2010; calls by dose curve; further: potency means the concentration at half of the fitted maximal effect; 0% is about no effect; nearly all actives have a fitted effect of over 55% in size
# HCMV inh: qHTS Assay for inhibitors of the human cytomegalovirus (HCMV). AID 1259415, 2018. HFF cells, HCMV-luciferase reporter, 72 h; active compounds read low. activity change, negative = inhibition, % at 57.5 µM. 410,000 tested, 4.5% active; in the data active means activity change below about -60%; inconclusive means no clear call, values can overlap the other calls; inactive means above about -39%; further: on the % scale 0 is the no-effect control and ±100 the full control effect
#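 Screen run at 2 compound doses on HFFs infected with reporter HCMV, MOI 1 PFU/cell. Luciferase activity from cell lysates at 72 h post infection gave inhibition relative to buffer-only and Salinomycin wells.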
# Pf growth 96h: Primary qHTS for delayed death inhibitors of the malarial parasite plastid, 96 hour incubation; Potency, µM (highest dose often 28.7 µM), without a hit: at the top dose activity change, negative = inhibition, usual class: inhibitors; P. falciparum luciferase reporter growth, 96 h; 320,000 tested, 6.9% active; AID 504834, 2011; further: potency means the concentration at half of the fitted maximal effect; on the % scale 0 is the no-effect control and ±100 the full control effect
#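 Infected RBCs, 2% Hct / 0.05% parasitemia final; luciferase-reporter P. falciparum; cpd 96 h, 37 C, 5% CO2; luciferase detection reagent; luminescence.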
# * = called active by the depositor; ? = inconclusive; . = no result given; [ ] = remark or other dose. This is a sample that favours compounds with a hit; in the whole collection about 15% have one here. Unless noted, the call rests on the fitted dose curve; in most records, active means well fitted curve in the direction sought with a large enough effect; inconclusive means small, poorly fitted or top-dose-only effect, or another doubt; inactive means no such curve, though single readings can be large; an effect the other way counts as inactive or inconclusive.
SMILES,Sm TGR inh,Pf growth 48h,HCV inh,SARS PLP yeast,HCMV inh,Pf growth 96h
CCCN(CCC)CC(O)Cn1cc(/C=C/C(=O)c2ccc(C)cc2)c2ccccc21 (stereo not given),-10%,.,.,.,-107*,.
Cc1ccc(C(C)NC(=S)NCc2ccc(F)cc2)c(C)c1 (stereo not given),11%,?,?,15%,-15,305%
CCC1S/C(=N/N=C/c2cccs2)NC1=O (stereo not given),13%,-9%,5%,-1%,5,?
COc1ccc(C[C@@H]2c3cc(OC)c(OC)cc3CC[N@+]2(C)CCC(=O)OCCCCCOC(=O)CC[N@@+]2(C)CCc3cc(OC)c(OC)cc3[C@H]2Cc2ccc(OC)c(OC)c2)cc1OC,.,-5%[12.8 µM],.,.,.,2%[12.8 µM]
CCC1CCCCN1C(=O)CCS(=O)(=O)c1ccccc1 (stereo not given),-1%,83%,7%,-1%,65,1%
COc1ccc(S(=O)(=O)N(CC(=O)NCCc2ccccc2)c2ccc(Cl)cc2)cc1,-8%,.,.,.,17,.
COc1cccc(CCN2CCC(CNS(=O)(=O)c3cc(-c4cc(C)no4)ccc3C)CC2)c1,-4%,?,13µM*,3%,0,?
Cc1noc(C)c1COc1ccccc1C(=O)N1CCN(S(=O)(=O)c2ccccc2Br)CC1,.,.,?,.,-86*,.
CCc1cc(CNC(=O)C2CCC(=O)N(Cc3ccccc3F)C2)on1 (stereo not given),.,.,.,.,-17,.
COc1ccc(Cl)cc1C(=O)NCc1ccco1,45µM*,?,?,-6%,?,4%
CN(C)CCCNC(=O)c1cc2sc3ccccc3c2s1,6%,?,10µM*,0%,-38,?
CCOC(=O)Cc1csc(SC(C)C(=O)NC2CCCCC2C)n1 (stereo not given),2%,?,20%,-1%,-2,1%
Cc1ccc(OCC(=O)NC(=S)Nc2ccccn2)c(Br)c1,-3%,133%,18%,?,-63*,195%
Cc1cc(C)n(Cc2ccc(NC(=O)c3ccc(COc4ccccc4Br)cc3)cc2)n1,-12%,?,4µM*,0%,-90*,?
CCN(CC)Cc1c(CC(C)C)oc(C)c1C(=O)O,-7%,4%,1%,2%,-3,.
COc1ccc(N2Cc3cccc(C(=O)Nc4ccc(C)c(C)c4)c3C2=O)cc1,-1%,.,.,.,-10,.
O=C1C=C(Nc2ccc(Cl)cc2)CC(c2ccco2)C1 (stereo not given),-4%,9.3µM*,?,2%,?,?
O=C(O)COc1ccccc1/C=N/Nc1ccc(S(=O)(=O)N2CCOCC2)cc1[N+](=O)[O-],-8%,?,6%,0%,37,?
O=C(COc1ccc(Cl)cc1)N(Cc1ccccc1)c1nc(-c2ccccc2)cs1,10%,1.5µM*,-1%,1%,15,30%
COc1ccc(C(NC(C)=O)c2cc(Cl)c3cccnc3c2O)cc1OC (stereo not given),-4%,9.3µM*,2µM*,5%,-100*,7%
COc1ccccc1CNC(=O)Cn1ncn2c(cc3sccc32)c1=O,-9%,.,.,.,2,.
O=C(N/N=C/c1cccnc1)c1ccc(NC(=O)c2ccc(Cl)cc2)cc1,-6%,?,?,0%,-18,20%
O=C(CN1C(=O)NC(Cc2c[nH]c3ccccc23)C1=O)Nc1cccc(S(=O)(=O)N2CCOCC2)c1 (stereo not given),8%,?,0%,-1%,-8,9.3µM*
